Data taken from PubChem BioAssay (Tox21).
Inconclusive results are not listed. Activity calls are given as the source filed them. Calls follow the shape of the dose curve; as a rule, active = well fitted curve in the direction sought with a large enough effect in the repeat runs; inconclusive = weak or mixed curves; inactive = no such curve, though single readings can be large; an effect the other way counts as inactive or inconclusive.

Legend:
[1] = qHTS RealTime-Glo MT Cell Viability Assay in HEK293 cells - 40 hour (AID 1224874); conditions: RealTime-Glo luminescence; max response: hits give low values; also: nearly all actives have a fitted effect of over 50% in size
Procedure, shortened: (§1)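 600 HEK293 cells per well, dispensed already mixed with RealTime-Glo MT reagents. Compound dosing came 5 h later. The same wells were read for luminescence at 0, 8, 16, 24, 32 and 40 h of exposure at 37 C.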

[2] = A CellTox Green Cytotoxicity Assay to monitor cytotoxicity in HEK293 cells - 24 hour (AID 1224875); also: series mostly up to about 77 µM; nearly all actives have a fitted effect of over 45% in size
Procedure, shortened: (§2)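 Dead-cell fluorescence measured kinetically: asymmetric cyanine dye, HEK293, 600 cells/well, 5 h settle, 23 nL cpd/DMSO, 37 C, reads 0–40 h every 8 h.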

[3] = A CellTox Green Cytotoxicity Assay to monitor cytotoxicity in HepG2 cells - 16 hour (AID 1224876); also: nearly all actives have a fitted effect of over 45% in size
Procedure, shortened: (§3)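 First, HepG2 cells (600/well) mixed with reagent were plated; second, after 5 h at 37 C they received compounds via pintool; third, fluorescence was measured at 0 h through 40 h at 8 h intervals.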

[4] = qHTS RealTime-Glo MT Cell Viability Assay in HepG2 cells - 32 hour (AID 1224877); also: nearly all actives have a fitted effect of over 55% in size
Procedure, shortened: (§4)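 Luminescence read-out: viable HepG2 cells reduce a prosubstrate to a NanoLuc substrate, giving a signal proportional to live cell number. Reads taken at 0, 8, 16, 24, 32 and 40 h of compound exposure at 37 C.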

[5] = A CellTox Green Cytotoxicity Assay to monitor cytotoxicity in HepG2 cells - 24 hour (AID 1224878); also: nearly all actives have a fitted effect of over 45% in size
Procedure, shortened: as §3

[6] = A CellTox Green Cytotoxicity Assay to monitor cytotoxicity in HepG2 cells - 40 hour (AID 1224879); also: nearly all actives have a fitted effect of over 40% in size
Procedure, shortened: as §3

[7] = qHTS RealTime-Glo MT Cell Viability Assay in HEK293 cells - 0 hour (AID 1224880); also: top concentration of the series differs between compounds; nearly all actives have a fitted effect of over 45% in size
Procedure, shortened: as §1

[8] = A CellTox Green Cytotoxicity Assay to monitor cytotoxicity in HEK293 cells - 32 hour (AID 1224881); also: nearly all actives have a fitted effect of over 40% in size
Procedure, shortened: as §2

[9] = A CellTox Green Cytotoxicity Assay to monitor cytotoxicity in HepG2 cells - 0 hour (AID 1224882); also: nearly all actives have a fitted effect of over 35% in size
Procedure, shortened: as §3

[10] = A CellTox Green Cytotoxicity Assay to monitor cytotoxicity in HepG2 cells - 32 hour (AID 1224883); also: nearly all actives have a fitted effect of over 50% in size
Procedure, shortened: as §3

[11] = A CellTox Green Cytotoxicity Assay to monitor cytotoxicity in HEK293 cells - 8 hour (AID 1224884); also: nearly all actives have a fitted effect of over 35% in size
Procedure, shortened: as §2

[12] = qHTS RealTime-Glo MT Cell Viability Assay in HepG2 cells - 16 hour (AID 1224885); also: nearly all actives have a fitted effect of over 50% in size
Procedure, shortened: as §4

[13] = qHTS RealTime-Glo MT Cell Viability Assay in HEK293 cells - 24 hour (AID 1224886); also: top concentration of the series differs between compounds; nearly all actives have a fitted effect of over 50% in size
Procedure, shortened: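 Nonlytic real-time viability readout: viable cells convert prosubstrate to NanoLuc substrate, giving luminescence proportional to live cell number. HEK293, 600 cells/well, compound added after 5 h, continuous culture at 37 C.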

[14] = qHTS RealTime-Glo MT Cell Viability Assay in HEK293 cells - 8 hour (AID 1224887)
Procedure, shortened: as §1

[15] = A CellTox Green Cytotoxicity Assay to monitor cytotoxicity in HEK293 cells - 16 hour (AID 1224888); also: nearly all actives have a fitted effect of over 35% in size
Procedure, shortened: as §2

[16] = qHTS RealTime-Glo MT Cell Viability Assay in HepG2 cells - 0 hour (AID 1224889); also: nearly all actives have a fitted effect of over 50% in size
Procedure, shortened: as §4

[17] = A CellTox Green Cytotoxicity Assay to monitor cytotoxicity in HepG2 cells - 8 hour (AID 1224890); also: nearly all actives have a fitted effect of over 45% in size
Procedure, shortened: as §3

[18] = qHTS assay to identify small molecule antagonists of the estrogen receptor alpha (ER-alpha) signaling pathway using the BG1 cell line in the presence of 0.1 nM 17-beta-estradiol - cell viability counter screen (AID 1259241); also: nearly all actives have a fitted effect of over 40% in size
Procedure, shortened: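 Cytotoxicity counter-screen: live-cell protease activity measured by fluorescence (30 min reagent step) in the same wells. Cells were VM7Luc4E2 with endogenous ER-alpha and ERE-driven luciferase, treated 22 hr at 37C alongside 0.1 nM 17beta-estradiol final.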

[19] = qHTS assay to identify small molecule antagonists of the androgen receptor (AR) signaling pathway using the MDA cell line in the presence of 0.5 nM R1881 - cell viability counter screen (AID 1259242); also: nearly all actives have a fitted effect of over 45% in size
Procedure, shortened: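 qHTS format. MDA-kb2 (MMTV-luc, AR/GR responsive) + cpd + 0.5 nM R1881 final, 16 hr 37C/0% CO2 → CellTiter-Fluor 30 min → fluorescence intensity.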
% is scaled to controls: 0 for no effect and ±100 for the full control effect.

COC(=O)C(C)=O
inactive: max response [1] -0.909% | Potency [2] | Potency [3] | Potency [4] | Potency [5] | Potency [6] | Potency [7] | Potency [8] | Potency [9] | Potency [10] | Potency [11] | Potency [12] | Potency [13] | Potency [14] | Potency [15] | Potency [16] | Potency [17] | Potency [18] | Potency [19]

CN1CCC(OC(c2ccccc2)c2ccccc2)CC1
inactive: max response [1] -5.84% | Potency [2] | Potency [3] | Potency [4] | Potency [5] | Potency [6] | Potency [7] | Potency [8] | Potency [9] | Potency [10] | Potency [11] | Potency [12] | Potency [13] | Potency [14] | Potency [15] | Potency [16] | Potency [17] | Potency [18] | Potency [19]

NCCCOCCOCCOCCCN
inactive: max response [1] -18% | Potency [2] | Potency [3] | Potency [4] | Potency [5] | Potency [6] | Potency [7] | Potency [8] | Potency [9] | Potency [10] | Potency [11] | Potency [12] | Potency [13] | Potency [14] | Potency [15] | Potency [16] | Potency [17] | Potency [18] | Potency [19]

O=S(=O)(O)c1ccc(O)c2ncccc12
inactive: max response [1] 27.2% | Potency [2] | Potency [3] | Potency [4] | Potency [5] | Potency [6] | Potency [7] | Potency [8] | Potency [9] | Potency [10] | Potency [11] | Potency [12] | Potency [13] | Potency [14] | Potency [15] | Potency [16] | Potency [17] | Potency [18] | Potency [19]

CCOC(=O)CC(C)C
inactive: max response [1] 6.18% | Potency [2] | Potency [3] | Potency [4] | Potency [5] | Potency [6] | Potency [7] | Potency [8] | Potency [9] | Potency [10] | Potency [11] | Potency [12] | Potency [13] | Potency [14] | Potency [15] | Potency [16] | Potency [17] | Potency [18] | Potency [19]

S=C(S)NCCNC(=S)S
inactive: max response [1] -4.71% | Potency [2] | Potency [3] | Potency [4] | Potency [5] | Potency [6] | Potency [7] | Potency [8] | Potency [9] | Potency [10] | Potency [11] | Potency [12] | Potency [13] | Potency [14] | Potency [15] | Potency [16] | Potency [17] | Potency [18] | Potency [19]
